Measured values as given in PubChem BioAssay AID1020 (Sanford-Burnham Center for Chemical Genomics, 2008).
Hit rate of the full screen: of about 200,000 compounds, about 240 (0.12%) were called active. This is one part of a sample in which actives are shown more often than they occur. Values without a mark were called inactive. Rule as the data show it: active = inhibition above about 50%; inactive = the rest.

Each molecule was assayed on glucose-6-phosphate dehydrogenase [Leuconostoc mesenteroides] (assay: L. mesenteroides G6PDH inhibitors, counter-screen for G6PDH-coupled screening assays, biochemical, Leuconostoc mesenteroides enzyme (AID 1020)). Details: Purified L. mesenteroides G6PDH, diaphorase/resazurin coupled fluorescence, 45 min; at 5 µM; stronger effect = higher value.

How did the inhibition turn out when `Cn1c(=O)c2c(ncn2CC(=O)N/N=C/c2cn[nH]c2-c2ccc(F)cc2)n(C)c1=O` was run?
The inhibition was -4.7%.

With `Cc1cccc(-c2nc3ccccc3c(=O)n2NC(=O)Cc2ccc(Cl)cc2)c1` as the molecule, how does the inhibition read?
Its inhibition is 12.9%.

With `CC(C)CC[n+]1ccn(C2=C([O-])c3ccccc3C(=O)/C2=N\S(=O)(=O)c2ccccc2)c1` as the molecule, how does the inhibition read?
Its inhibition is 52.9% (active).

With `CCOC(=O)CNC(=O)/C=C/c1c(Cl)cccc1Cl` as the molecule, how does the inhibition read?
Its inhibition is 1.5%.

How did the inhibition turn out when `Cc1ccc(NC(=O)OCCNC(=O)c2ccncc2)cc1` was run?
Its inhibition is 7.9%.

How did the inhibition turn out when `O=C(NCCN1CCOCC1)c1c(F)c(F)c(F)c(F)c1F` was run?
The inhibition was -12.4%.

For `COC(=O)c1ccc(NC(=S)NN2CCOCC2)cc1`, which inhibition is on record?
The inhibition was -2.2%.

With `Cc1ccc(-c2cc(N)on2)cc1` as the molecule, how does the inhibition read?
The inhibition was 4.2%.

For `O=C1c2cccc3c([N+](=O)[O-])ccc(c23)C(=O)N1CC1CCCO1` (configuration not stated), which inhibition is on record?
Its inhibition is 0.7%.

For `COc1ccc(C)cc1NC(=O)C(OC(=O)c1cccc(S(=O)(=O)N(C)c2ccccc2)c1)c1ccccc1` (configuration not stated), which inhibition is on record?
Its inhibition is 0.4%.

Which inhibition does the source give for `CCOC(=O)c1c(NC(=O)CNC2CCCc3ccccc32)sc(C(N)=O)c1C` (configuration not stated) here?
The inhibition was 2.5%.

`Cc1[nH]c2ccccc2c1-c1ccc(Cl)nn1` was tested. Which inhibition did it give?
The inhibition was 6.2%.

Which inhibition does the source give for `COC(=O)c1ccc(NC(=O)c2cc(Cl)ccc2OC)cc1` here?
The inhibition was 0.4%.

With `O=C(/C=C/c1ccccc1[N+](=O)[O-])OC1CCCCC1=O` (configuration not stated) as the molecule, how does the inhibition read?
The inhibition was 3%.

With `O=C1NC(c2ccccc2)CCC1(Cl)Cl` (configuration not stated) as the molecule, how does the inhibition read?
Its inhibition is -1%.

`CCC(C)NCC(=O)Nc1ccc([N+](=O)[O-])cc1C(=O)Nc1ccccc1F` (configuration not stated) was tested. Which inhibition did it give?
Its inhibition is 4.8%.

How did the inhibition turn out when `Cc1ccc(Nc2nnc(SCC(=O)c3cc4ccccc4o3)s2)cc1C` was run?
Its inhibition is -1.5%.

`Cc1ccc2cc(C)c(N3CCC(C)CC3)nc2c1` was tested. Which inhibition did it give?
The inhibition was 12.3%.

For `O=C(c1snnc1-c1ccccc1)N1CCOCC1`, which inhibition is on record?
Its inhibition is -2.4%.

Which inhibition does the source give for `COC(=O)c1nc(NC(=O)c2ccc(F)cc2)n[nH]1` here?
The inhibition was -4.4%.

For `CCC1(CC)NC(=O)N(Cc2nc3ccccc3s2)C1=O`, which inhibition is on record?
Its inhibition is 10.3%.

How did the inhibition turn out when `COCC(C)n1c(C)cc(C(=O)CSc2cc(C)c3ccccc3n2)c1C` (configuration not stated) was run?
Its inhibition is -2.6%.

`CC(C)(C)CC(=O)Nc1nnc(SCC(=O)NCc2cccs2)s1` was tested. Which inhibition did it give?
The inhibition was 10.3%.

With `Cc1ccccc1NC(=S)NNC(=O)c1cccc(Br)c1` as the molecule, how does the inhibition read?
The inhibition was 1.2%.

For `Cc1cc(C)cc(C(=O)N2CCN=C2SCc2ccc([N+](=O)[O-])cc2)c1`, which inhibition is on record?
The inhibition was -0.2%.

Which inhibition does the source give for `CN(CC(=O)Nc1ccccc1[N+](=O)[O-])Cc1ccc(Br)cc1` here?
Its inhibition is -0.3%.

With `Cc1nn(-c2ccccc2)c(C)c1/C=N/NC(=O)CSc1nc2ccccc2c(=O)n1-c1ccccc1` as the molecule, how does the inhibition read?
The inhibition was -5.5%.

`CC1(C)CC(=O)C2=C(C1)Nc1cc(C(=O)c3ccccc3)ccc1NC2c1ccccn1` (configuration not stated) was tested. Which inhibition did it give?
Its inhibition is 8.9%.

How did the inhibition turn out when `CC(C)(C)N(CC#CCC(O)(c1ccccc1)C1CCCC1)CCO` (configuration not stated) was run?
Its inhibition is 13.4%.

`O=C(O)/C=C/c1cn(Cc2ccccc2)nc1-c1cccs1` was tested. Which inhibition did it give?
The inhibition was 2%.

Which inhibition does the source give for `O=C(COC(=O)C1CC2C=CC1C2)Nc1ccccc1` (configuration not stated) here?
Its inhibition is 5.8%.

For `CCN(CCCNC(=O)CSc1cc(=O)n(C)c2cc(Cl)ccc12)Cc1ccccc1`, which inhibition is on record?
Its inhibition is -6.2%.

Which inhibition does the source give for `COc1cccc(CC(=O)N2CCCC(CCC(=O)N3CCN(c4ccccn4)CC3)C2)c1` (configuration not stated) here?
Its inhibition is 2.5%.

With `O=C(Nn1cnnc1)c1ccc([N+](=O)[O-])cc1` as the molecule, how does the inhibition read?
Its inhibition is 6%.

With `CC(=O)N1c2ccccc2N(Cc2ccc([N+](=O)[O-])cc2)C(=O)C1(C)C` as the molecule, how does the inhibition read?
Its inhibition is 4.5%.

How did the inhibition turn out when `CCOc1ccccc1NC(=O)C1CCCN(C(=O)Nc2ccccc2)C1` (configuration not stated) was run?
Its inhibition is 4.5%.

Which inhibition does the source give for `Cc1ccc(O)c(-c2cc(C(=O)Nc3c(C)n(C)n(-c4ccccc4)c3=O)[nH]n2)c1` here?
Its inhibition is 4%.

For `CS(=O)(=O)c1ccc2nc(NC(=O)c3ccc(Cl)nc3)sc2c1`, which inhibition is on record?
Its inhibition is -4.6%.

With `Cc1ccc(N2C(=O)SC(N(CC(=O)O)c3ccc(C)cc3)C2=O)cc1` (configuration not stated) as the molecule, how does the inhibition read?
The inhibition was 21.1%.

For `COc1ccc(Cn2c(-c3ccc(Cl)cc3)c[n+]3ccccc23)cc1`, which inhibition is on record?
The inhibition was -9.3%.

With `O=C(Nc1ccc(N2CCN(C(=O)c3cccs3)CC2)cc1)c1cccnc1Cl` as the molecule, how does the inhibition read?
Its inhibition is 5.3%.

Which inhibition does the source give for `CC1=C/C(=N\S(=O)(=O)c2ccccc2)C(C(C)C)=CC1=O` here?
Its inhibition is 1.5%.

With `CC(C)(C)NC(=O)CN(C(=O)c1csnn1)c1ccccc1-c1ccccc1` as the molecule, how does the inhibition read?
The inhibition was 9.8%.

`Nc1ncnc(Nc2cccc(Cl)c2Cl)n1` was tested. Which inhibition did it give?
The inhibition was 15%.

Which inhibition does the source give for `COc1ccc(-n2cc(CN(C)Cc3n[nH]c(=O)[nH]3)c(-c3cccc(F)c3)n2)cc1` here?
The inhibition was 19.5%.

`O=C(COC(=O)c1cc2c(s1)CCCC2)NCc1ccccc1Cl` was tested. Which inhibition did it give?
Its inhibition is -30.3%.

Which inhibition does the source give for `CCOC(=O)N1CCN(C(c2cccnc2)c2ccc3cccnc3c2O)CC1` (configuration not stated) here?
Its inhibition is 23.8%.

With `Cc1cc(/C=N/NC(=O)c2cccnc2)c(C)n1CC(C)C` as the molecule, how does the inhibition read?
Its inhibition is 2.9%.

Which inhibition does the source give for `CCC(C)(C)c1ccc(OCC(=O)N(C)C)c(C(C)(C)CC)c1` here?
The inhibition was -0.6%.

For `OCCNCCOc1ccc(Cl)c(Cl)c1`, which inhibition is on record?
The inhibition was 3.7%.

How did the inhibition turn out when `COc1ccc(CC2(CO)CCN(Cc3cnn(C)c3)CC2)cc1` was run?
Its inhibition is 0.2%.

Which inhibition does the source give for `COc1cc(C=O)c(Br)cc1OCC(=O)NCc1ccccc1` here?
Its inhibition is 6.7%.

With `CC(Cc1cccs1)NC(=O)c1cccc(Cl)c1` (configuration not stated) as the molecule, how does the inhibition read?
The inhibition was 7%.

How did the inhibition turn out when `O=C(COc1cc(Cl)c(Cl)cc1Cl)NCCc1ccccn1` was run?
The inhibition was 12.4%.

`O=C(Nc1ccc(Cl)cc1)C1c2cccc[n+]2CC(=O)N1Cc1ccc2c(c1)OCO2` (configuration not stated) was tested. Which inhibition did it give?
Its inhibition is 10.2%.

With `Cc1nc2sc(C(c3ccco3)N3CCOCC3)c(O)n2n1` (configuration not stated) as the molecule, how does the inhibition read?
The inhibition was -0.1%.

How did the inhibition turn out when `CC(=O)Nc1ccc(S(=O)(=O)N(CCc2ccccc2)CC(=O)N/N=C/c2ccc(C(=O)O)cc2)cc1` was run?
Its inhibition is 6.2%.

How did the inhibition turn out when `COc1ccccc1CNC(=O)C1Cc2ccccc2C(=O)O1` (configuration not stated) was run?
Its inhibition is 14.2%.

With `CCOC(=O)/C(N=Nc1cc(C(=O)O)cc(C(=O)O)c1)=C(\O)CCl` as the molecule, how does the inhibition read?
Its inhibition is -9.1%.

`Cc1ccnc2nc(C(=O)Nc3nnc(-c4ccccc4)o3)nn12` was tested. Which inhibition did it give?
Its inhibition is 4.6%.

`C=CCN(CC=C)S(=O)(=O)c1ccc(C(=O)Nc2nc3c(s2)CCc2ccccc2-3)cc1` was tested. Which inhibition did it give?
Its inhibition is 8.4%.

With `O=C(NCc1ccccc1Cl)C1CCN(S(=O)(=O)N2CCOCC2)CC1` as the molecule, how does the inhibition read?
Its inhibition is 4.2%.
